Here are results for one compound from PubChem BioAssay AID2284356 (EPA ToxCast).

Structures are written as SMILES. Results filed as inconclusive are left out. The source made the active and inactive calls. How the source made its calls: active means hit-call score of the fitted dose curve at least 0.9, where 1 is the maximum; inconclusive means response in the unintended direction; inactive means score below 0.9.

This test concerns the target zebrafish Estrogen Receptor (ER1), esr1 (gene 259252) (UniProt P57717). The test is described as follows: ATG_zfER1_EcoTox2: Attagene TRANS-FACTORIAL EcoTox-2 HepG2 Assay for zebrafish Estrogen Receptor (ER1). The protocol:
ATG_EcoTox2 is a cell-based, multiplexed assay created by modifying the existing Attagene TRANS-FACTORIAL system to include a panel of nuclear receptors from some or all the following species: human (Homo sapiens), african clawed frog (Xenopus laevis), rainbow trout (Oncorhynchus mykiss), japanese medaka (Oryzias latipes), and zebrafish (Danio rerio). The ECOTOX2-FACTORIAL format uses HepG2, a human liver cell line, with measurements taken at 24 hours after chemical dosing in a 24-well plate. ATG_zfER1_EcoTox2 is one of 29 assay components calculated in the ATG_EcoTox2 assay. It is designed to make measurements of mRNA induction, a form of inducible reporter, as detected with fluorescence intensity signals by Reverse transcription polymerase chain reaction (RT-PCR) and Capillary electrophoresis technology.The assay endpoint ATG_zfER1_EcoTox2 was analyzed in the positive analysis fitting direction relative to DMSO as the negative control and baseline of activity. Using a type of inducible reporter, measures of mRNA for gain-of-signal activity can be used to understand the reporter gene at the transcription factor-level as they relate to the gene ER. Furthermore, this assay endpoint can be referred to as a primary readout, because this assay has produced multiple assay endpoints where this one serves a reporter gene function. […]

zebrafish Estrogen Receptor (ER1), esr1 (gene 259252), sequence (P57717 whole entry, looked up): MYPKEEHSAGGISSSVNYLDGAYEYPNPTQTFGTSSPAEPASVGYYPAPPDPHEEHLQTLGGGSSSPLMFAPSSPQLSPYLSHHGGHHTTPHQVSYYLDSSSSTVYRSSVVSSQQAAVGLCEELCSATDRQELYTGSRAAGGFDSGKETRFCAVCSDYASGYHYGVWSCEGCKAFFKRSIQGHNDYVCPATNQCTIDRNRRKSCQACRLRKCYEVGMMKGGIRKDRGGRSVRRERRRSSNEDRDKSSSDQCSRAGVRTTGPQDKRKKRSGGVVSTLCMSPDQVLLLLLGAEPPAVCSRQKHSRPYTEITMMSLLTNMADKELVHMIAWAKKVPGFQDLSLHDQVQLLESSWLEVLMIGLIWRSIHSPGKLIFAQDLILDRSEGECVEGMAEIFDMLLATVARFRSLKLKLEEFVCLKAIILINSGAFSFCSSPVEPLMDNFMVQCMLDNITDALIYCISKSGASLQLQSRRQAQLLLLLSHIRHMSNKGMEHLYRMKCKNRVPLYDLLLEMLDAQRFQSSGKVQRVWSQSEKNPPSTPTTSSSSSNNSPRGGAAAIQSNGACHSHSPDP

With `O=S(=O)(O)C(F)(F)C(F)(F)C(F)(F)C(F)(F)C(F)(F)C(F)(F)F`, the outcome was inactive.
